ANO1 block – blocks the mouse calcium-activated chloride channel TMEM16A; HEK293 TMEM16A/YFP iodide influx fluorescence, ionomycin; normalized B-score (activity score, 25-100; higher = stronger inhibition) at 10 µM; 1.2% of 310,000 active;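 active = ratio plate-corrected score three or more library SD toward inhibition, starting fluorescence score within five deviations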;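 also: score derived from kinetic fluorescence span divided by baseline fluorescence per well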
Rce1 inhib – inhibitors of yeast Ras-converting enzyme; Q03530; yeast membranes, quenched prenylated peptide cleavage fluorescence; calls only; 0.27% of 290,000 active; AID 2563;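 active = fall in fluorescence gain of 50% or more versus controls, with final raw signal at or below 3038400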;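 also: plate controls were neutral control wells for no effect and wells lacking membranes for full effect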
Kir21 inh – blocks the mouse Kir2.1 inward-rectifier potassium channel; P35561; HEK293-Kir2.1, FluxOR thallium flux fluorescence; active compounds read low; B-score at 10 µM; 0.85% of 310,000 active;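 active = fluorescence ratio B-score at or below minus 3 SD of library scores, with starting-brightness B-score within 2 SD, cut at about -4.2 in these data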;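 also: channel flux triggered by added potassium and thallium sulfate stimulus; B-score of peak minus minimum fluorescence over baseline after thallium stimulus; more negative B-score means stronger Kir2.1 block with less thallium influx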
Target sequence (P35561 whole entry, looked up): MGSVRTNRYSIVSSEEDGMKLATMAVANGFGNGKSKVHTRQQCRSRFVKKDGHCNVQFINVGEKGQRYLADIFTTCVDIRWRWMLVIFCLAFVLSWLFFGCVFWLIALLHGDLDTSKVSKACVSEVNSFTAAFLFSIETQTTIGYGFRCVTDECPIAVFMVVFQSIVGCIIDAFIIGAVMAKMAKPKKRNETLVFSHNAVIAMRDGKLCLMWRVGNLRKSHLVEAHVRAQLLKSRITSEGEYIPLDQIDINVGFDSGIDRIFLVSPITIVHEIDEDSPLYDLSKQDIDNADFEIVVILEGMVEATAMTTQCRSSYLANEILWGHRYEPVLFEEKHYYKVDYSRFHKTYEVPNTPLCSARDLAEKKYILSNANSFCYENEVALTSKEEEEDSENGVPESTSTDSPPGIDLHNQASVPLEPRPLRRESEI
CHT allo act – allosteric activators of human choline transporter CHT. Q9GZV3. CHT-expressing cells, membrane potential dye, choline EC20; active compounds read high; LV-AA mutant CHT in HEK293 cells. 0.49% of 310,000 active. B-score at 10 µM;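 active = initial fluorescence not abnormally high and integrated response B-score, plate-corrected, over 3 SD above library mean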
ANO1 activ – activates or potentiates the mouse TMEM16A chloride channel; Q8BHY3; HEK293 TMEM16A/YFP-H148Q/I152L, iodide quench fluorescence; active compounds read low; B-score at 10 µM; 0.3% of 340,000 active; AID 623877;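 active = fluorescence-ratio B-score plate-corrected deviation score at least 3 library SD below zero, with starting fluorescence score within 5 deviations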;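 also: channel opened by trigger with iodide after compound preincubation; score built on the fluorescence ratio of max minus min over baseline; more negative score means more quench and so TMEM16A activation or potentiation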
CHT block – human CHT choline transport inhibition. CHT-expressing cells, membrane potential dye, choline response; active compounds read low. B-score at 10 µM. 0.86% of 310,000 active. Q9GZV3. AID 488975;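 active = B-score over 3 SD under the library average, and starting fluorescence ratio not unusually high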;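 also: choline stimulus applied at its EC90 after an EC20 pre-addition; B-score computed on integrated fluorescence ratio after choline addition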
CHT activ conf – confirmation of human choline transporter (CHT) activators; shares compounds with CHT allo act; 91% of 2,500 active; CHT-expressing cells, membrane potential dye fluorescence (FDSS); % of choline EC20–EC90 response window; HEK293 expressing CHT LV-AA mutant; choline added at its EC20; activation, % at 10 µM;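 active = primary screen active, with duplicate mean activation above negative control mean plus 3 SD, cut at about 11% in these data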
HEK293 MP dye – CHT activator counter-screen hit in parental HEK293 cells; shares compounds with CHT allo act; membrane potential dye fluorescence (FDSS); measured after EC20 choline addition; ratio readout change at 10 µM, hits read low; 62% of 2,500 active;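 active = duplicate-averaged ratio beyond 3 SD from buffer wells, up or down, though filed actives are nearly all decreases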
Starred values were filed as active, the others as inactive; i = inactive; u = inconclusive; x = not tested or not shown. Shown are actives, neighbours in structure and some others; about 3.2% of the full set was active somewhere.

SMILES	ANO1 block	Rce1 inhib	Kir21 inh	CHT allo act	ANO1 activ	CHT block	CHT activ conf	HEK293 MP dye
Cc1cc(C)nc(SCc2cn3c(C)cccc3n2)n1	i	i	1.4	6.8*	i	i	44*	-53*
COc1ccc(N2CCN(c3oc(COc4ccccc4)nc3C#N)CC2)cc1	i	x	x	i	i	i	35*	i
COc1ccc(C2=CSC3=NCCN23)cc1Cl	i	i	1.6	i	i	i	x	x
CN(C)S(=O)(=O)c1cccc(COC(=O)Cc2c(F)cccc2Cl)c1	i	i	-0.39	i	i	i	x	x
CCC[n+]1c(C)sc2c(OC)ccc(OC)c21	i	i	-1.4	12*	i	i	47*	i
CC(=Nc1ccc(O)cc1)c1sc2ccccc2c1O	i	i	0.72	i	i	i	x	x
CCCC1=C(C(=O)OCC)C(c2ccncc2)n2ncnc2N1 (configuration not stated)	i	i	-1.5	i	i	i	x	x
Cc1c(NC(=O)COC(=O)CCc2c[nH]c3ccccc23)c(=O)n(-c2ccccc2)n1C	i	i	0.02	i	i	i	x	x
CC(Nc1ccnc2cc(Cl)ccc12)c1ccc(S(N)(=O)=O)cc1 (configuration not stated)	i	i	0.22	i	i	i	35*	-46*
Cc1cc(=O)n2nc(-c3ccccc3)sc2c1C#N	i	i	0.51	6.4*	i	i	29*	-27*
CCOc1cccc(C(=O)N(Cc2cccc(F)c2)C2CCS(=O)(=O)C2)c1 (configuration not stated)	i	i	-0.02	i	i	i	x	x
C/C(CCc1ccccc1)=N\NC(=O)CC(=O)NCCc1ccccc1	i	i	-0.34	i	i	i	x	x
CC(C)=CCOc1ccc([C@@H]2COc3c(ccc4c3C=CC(C)(C)O4)C2)c(O)c1	i	x	1.4	i	i	i	x	x
CCOC(=O)NC(Nc1sc2c(c1C(=O)OC)CCN(C)C2)(C(F)(F)F)C(F)(F)F	i	i	2	7.6*	i	i	8	-50*
c1ccc2c(N3CCOCC3)nc(-c3ccncc3)nc2c1	i	i	-0.64	7.1*	i	i	83*	-57*
CC(NC(=O)c1cc(F)c(F)c(F)c1F)c1ccc(-n2ccnc2)cc1 (configuration not stated)	i	i	0.05	i	i	i	x	x
CN(C)S(=O)(=O)c1ccc(NC(=O)CSc2nnc(-c3ccco3)o2)cc1	x	x	x	x	i	x	x	x
O=[N+]([O-])c1ccc(Nc2nc(NC3CCCCC3)nc(N3CCCC3)n2)cc1	i	i	1.6	i	i	i	x	x
CCOP(=O)(OCC)C(NCc1ccccc1)c1ccc(Br)cc1 (configuration not stated)	i	i	-4.3*	i	i	i	29*	i
Cc1sc(NC(=O)c2ccccc2)c(C(=O)NCCN(C)C)c1C	i	i	-0.97	i	i	i	37*	-57*
COc1ccc(-c2cn3cccnc3n2)cc1F	i	u	0.98	i	i	i	15*	-33*

Source: PubChem BioAssay (several laboratories)
